Source: PubChem BioAssay (NCI)
About 79,000 compounds went through this panel and 15% of them were active in at least one assay; those are over-represented in the sample as a whole. Activity calls are given as the source filed them. Cut-off read from the data, not from the text of the source: active = growth inhibition above about 70%; inactive = the rest.

Legend:
[1] = NCI Yeast Anticancer Drug Screen. Data for the rad52 strain (AID 147);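 note: 0% = growth of vehicle-treated control cultures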; conditions: S. cerevisiae rad52 mutant growth inhibition, stronger effect = higher value
How it was run: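 Growth of repair-deficient yeast cells was compared between compound-treated and vehicle-treated cultures to give percent inhibition.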

[2] = NCI Yeast Anticancer Drug Screen. Data for the wt1 strain (AID 149);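 note: 0% = growth of vehicle-treated wt1 cultures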; conditions: S. cerevisiae wt1 strain (SPY 50644) growth inhibition, stronger effect = higher value
How it was run: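 Vehicle-normalised growth inhibition; strain wt1; compound exposure.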

[3] = NCI Yeast Anticancer Drug Screen. Data for the rad50EPP+ strain (AID 151);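 note: 0% = growth of vehicle-treated control cultures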; conditions: S. cerevisiae rad50 mutant strain, stronger effect = higher value
How it was run: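 Measured: growth inhibition of rad50EPP+ yeast. Reference: vehicle-treated controls. Screen uses strains with defined genetic alterations in DNA damage repair or cell cycle control.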

[4] = NCI Yeast Anticancer Drug Screen. Data for the mgt1 strain (AID 153); conditions: S. cerevisiae mgt1 mutant growth inhibition, stronger effect = higher value
How it was run: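 Compounds were applied to mgt1 mutant yeast, and growth was then compared against vehicle-treated control cultures to give percent inhibition.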

[5] = NCI Yeast Anticancer Drug Screen. Data for the rad50 strain (AID 155);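 note: 0% = growth of vehicle-only cultures of the same strain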; conditions: S. cerevisiae rad50 strain growth inhibition, stronger effect = higher value
How it was run: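 A DNA repair-deficient yeast mutant serves as the test organism; compound-induced growth inhibition is calculated against vehicle-treated cells.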

[6] = NCI Yeast Anticancer Drug Screen. Data for the mec2-1 strain (AID 157); conditions: S. cerevisiae mec2-1 strain, stronger effect = higher value
How it was run: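 Compounds were applied to mec2-1 yeast cells. Their growth was then compared with that of vehicle-treated cultures to give growth inhibition.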

[7] = NCI Yeast Anticancer Drug Screen. Data for the rad14 strain (AID 159);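 note: 0% = growth of vehicle-treated control cultures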; conditions: S. cerevisiae rad14 strain growth inhibition, stronger effect = higher value
How it was run: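 Vehicle-treated cultures served as the baseline for growth inhibition of a DNA repair-mutant yeast strain exposed to each compound.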

[8] = NCI Yeast Anticancer Drug Screen. Data for the sgs1 mgt1 strain (AID 161);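 note: 0% = growth of cultures given vehicle only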; conditions: S. cerevisiae sgs1 mgt1 strain, stronger effect = higher value
How it was run: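 Yeast cells carrying a defined DNA-repair defect were exposed to test compounds. Growth inhibition was measured relative to vehicle-treated controls.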

[9] = NCI Yeast Anticancer Drug Screen. Data for the CLN2oe strain (AID 163);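 note: 0% = growth of vehicle-only control cultures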; conditions: S. cerevisiae CLN2oe strain, stronger effect = higher value
How it was run: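 Cells of an engineered yeast line with disturbed cell-cycle regulation are treated with compound. Inhibition of growth is then calculated relative to the vehicle-treated reference.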

[10] = NCI Yeast Anticancer Drug Screen. Data for the cln2 rad14 strain (AID 165);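 note: 0% = growth equal to vehicle treated cultures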; conditions: S. cerevisiae cln2 rad14 strain, stronger effect = higher value
How it was run: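 Strain: cln2 rad14 yeast, altered in cell cycle control and DNA damage repair. Read-out: growth inhibition vs vehicle.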

[11] = NCI Yeast Anticancer Drug Screen. Data for the bub3 strain (AID 167); conditions: S. cerevisiae bub3 mutant strain, stronger effect = higher value
How it was run: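 Inhibition values come from growth of compound-treated mutant yeast normalised to vehicle-treated controls.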

[12] = NCI Yeast Anticancer Drug Screen. Data for the wt2 strain (AID 169);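 note: 0% = growth of vehicle-treated yeast cultures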; conditions: S. cerevisiae wt2 strain growth inhibition, stronger effect = higher value
How it was run: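 Growth of compound-treated yeast is measured and expressed as inhibition relative to vehicle-only controls.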

[13] = NCI Yeast Anticancer Drug Screen. Data for the mlh1 strain (AID 171);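 note: 0% = growth of vehicle-treated control cultures of the same strain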; conditions: S. cerevisiae mlh1 strain growth inhibition, stronger effect = higher value
How it was run: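 Test agents were incubated with yeast bearing a defined DNA damage repair or cell cycle control alteration; values are growth inhibition normalised to vehicle-treated cultures.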

[14] = NCI Yeast Anticancer Drug Screen. Data for the mlh1 rad18 strain (AID 175); conditions: S. cerevisiae mlh1 rad18 strain growth inhibition, stronger effect = higher value
How it was run: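 A repair-deficient yeast strain is exposed to test compound, and growth is scored relative to vehicle-treated controls.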

[15] = NCI Yeast Anticancer Drug Screen. Data for the rad18 strain (AID 177); conditions: S. cerevisiae rad18 mutant growth inhibition, stronger effect = higher value
How it was run: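 DNA-repair-defective yeast; compound treatment; growth inhibition scored against vehicle.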

[16] = at 5.0 µM (retest, dose inferred, filed as 0.5)
[17] = at 50.0 µM (retest, dose inferred, filed as 5.0)

Measured: growth inhibition

N#CCCC1C(C#N)C2(Cl)CC1(Cl)C(Cl)=C2Cl (stereo not drawn)
inactive: [1]; at 1.2 µM -15% | [1]; at 3.7 µM -6% | [1]; at 11.0 µM -2% | [2]; at 1.2 µM -1% | [2]; at 3.7 µM 8% | [2]; at 11.0 µM 1% | [2]; at 33.0 µM 61% | [3]; at 1.2 µM -4% | [3]; at 3.7 µM -20% | [3]; at 11.0 µM -22% | [3]; at 33.0 µM 4% | [4]; at 1.2 µM -38% | [4]; at 3.7 µM -46% | [4]; at 11.0 µM -38% | [4]; at 33.0 µM 6% | [5]; at 1.2 µM -10% | [5]; at 3.7 µM 7% | [5]; [16] -23% | [5]; at 11.0 µM 1% | [6]; at 1.2 µM -29% | [6]; at 3.7 µM -8% | [6]; [16] -16% | [6]; at 11.0 µM -7% | [6]; at 33.0 µM 45% | [7]; at 1.2 µM -44% | [7]; at 3.7 µM -36% | [7]; at 11.0 µM -20% | [8]; [16] -18% | [8]; [17] 4% | [9]; at 1.2 µM -28% | [9]; at 3.7 µM -9% | [9]; at 11.0 µM -6% | [9]; at 33.0 µM 38% | [10]; [16] 17% | [11]; at 1.2 µM -1% | [11]; at 3.7 µM -6% | [11]; [16] -8% | [11]; at 11.0 µM -15% | [11]; at 33.0 µM 58% | [12]; at 1.2 µM 5% | [12]; at 3.7 µM 5% | [12]; at 11.0 µM 0% | [12]; at 33.0 µM 31% | [13]; at 1.2 µM -42% | [13]; at 3.7 µM -37% | [13]; at 11.0 µM -22% | [13]; at 33.0 µM 16% | [14]; [16] -3% | [15]; at 1.2 µM -4% | [15]; at 3.7 µM -9% | [15]; at 11.0 µM 1%
active: [1]; at 33.0 µM 81% | [1]; at 100.0 µM 98% | [2]; at 100.0 µM 98% | [3]; at 100.0 µM 84% | [4]; at 100.0 µM 98% | [5]; at 33.0 µM 84% | [5]; [17] 89% | [5]; at 50.0 µM 89.9% | [5]; at 100.0 µM 97% | [6]; [17] 82% | [6]; at 50.0 µM 92% | [6]; at 100.0 µM 98% | [7]; at 33.0 µM 77% | [7]; at 100.0 µM 98% | [8]; at 50.0 µM 91.5% | [9]; at 100.0 µM 96% | [10]; [17] 75% | [10]; at 50.0 µM 87.8% | [11]; [17] 73% | [11]; at 50.0 µM 89.2% | [11]; at 100.0 µM 96% | [12]; at 100.0 µM 98% | [13]; at 100.0 µM 97% | [14]; [17] 85% | [14]; at 50.0 µM 86.8% | [15]; at 33.0 µM 83% | [15]; at 100.0 µM 98%

CC(=O)/C=C/c1cccc([N+](=O)[O-])c1
inactive: [1]; at 1.2 µM 2% | [1]; at 3.7 µM 4% | [1]; at 11.0 µM 9% | [1]; at 33.0 µM 29% | [2]; at 1.2 µM 1% | [2]; at 3.7 µM 4% | [2]; at 11.0 µM 8% | [2]; at 33.0 µM 16% | [2]; at 100.0 µM 68% | [3]; at 1.2 µM 3% | [3]; at 3.7 µM 7% | [3]; at 11.0 µM 29% | [4]; at 1.2 µM 1% | [4]; at 3.7 µM 2% | [4]; at 11.0 µM 7% | [4]; at 33.0 µM 48% | [5]; at 1.2 µM 0% | [5]; at 3.7 µM 3% | [5]; [16] -4% | [5]; at 11.0 µM 8% | [5]; at 33.0 µM 20% | [6]; at 1.2 µM 0% | [6]; at 3.7 µM 2% | [6]; [16] 2% | [6]; at 11.0 µM 3% | [6]; at 33.0 µM 29% | [6]; [17] 56% | [6]; at 50.0 µM 51% | [7]; at 1.2 µM -2% | [7]; at 3.7 µM 0% | [7]; at 11.0 µM 7% | [7]; at 33.0 µM 21% | [8]; [16] -3% | [8]; at 50.0 µM 48% | [9]; at 1.2 µM -2% | [9]; at 3.7 µM -2% | [9]; at 11.0 µM 1% | [9]; at 33.0 µM 6% | [9]; at 100.0 µM 44% | [10]; [16] 5% | [10]; [17] 4% | [10]; at 50.0 µM 6.15% | [11]; at 1.2 µM -4% | [11]; at 3.7 µM -5% | [11]; [16] 31% | [11]; at 11.0 µM -2% | [11]; at 33.0 µM 28% | [12]; at 1.2 µM 1% | [12]; at 3.7 µM 4% | [12]; at 11.0 µM 10% | [12]; at 33.0 µM 28% | [13]; at 1.2 µM 2% | [13]; at 3.7 µM 1% | [13]; at 11.0 µM 10% | [13]; at 33.0 µM 32% | [15]; at 1.2 µM 1% | [15]; at 3.7 µM 2% | [15]; at 11.0 µM 21% | [15]; at 33.0 µM 22%
active: [1]; at 100.0 µM 86% | [3]; at 33.0 µM 81% | [3]; at 100.0 µM 98% | [4]; at 100.0 µM 94% | [5]; [17] 84% | [5]; at 50.0 µM 82% | [5]; at 100.0 µM 89% | [6]; at 100.0 µM 95% | [7]; at 100.0 µM 91% | [8]; [17] 85% | [11]; [17] 89% | [11]; at 50.0 µM 72.4% | [11]; at 100.0 µM 91% | [12]; at 100.0 µM 88% | [13]; at 100.0 µM 95% | [15]; at 100.0 µM 77%
